Screens (PubChem)
A selection: hits, their analogues and other compounds. The true share with any hit is near 0.83%.
NCOA3 inh – inhibitors of human steroid receptor coactivator 3 (SRC3); hit rate 0.17% among 360,000; HEK293 GAL4-SRC3 luciferase reporter, luminescence; inhibition, % at 3.6 µM; Q9Y6Q9;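 active = inhibition above a per-campaign cutoff, the mean of all compounds plus 3 SD, cut at about 60% in these data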;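 note: higher means less SRC3-driven luciferase light from the GAL4 reporter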
NCOA1 inh – inhibits human SRC1 coactivator; HEK293 GAL4-SRC1 luciferase reporter, luminescence; inhibition, % at 3.6 µM; hit rate 0.12% among 360,000;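 active = inhibition above the campaign mean plus 3 SD, with each screening campaign given its own cutoff, cut at about 60% in these data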
NR2F2 inh – inhibitors of human COUP-TFII (NR2F2); P24468; HEK293T NGFI-A luciferase reporter, luminescence; inhibition, % at 8.6 µM; hit rate 0.7% among 370,000; AID 686940;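 active = inhibition above a per-plate cutoff, mean inhibition of test wells between control levels plus 3 SD, cut at about 38% in these data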;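 note: cells cotransfected with COUP-TFII expression vector driving the NGFI-A reporter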
Target sequence (P24468 whole entry, looked up): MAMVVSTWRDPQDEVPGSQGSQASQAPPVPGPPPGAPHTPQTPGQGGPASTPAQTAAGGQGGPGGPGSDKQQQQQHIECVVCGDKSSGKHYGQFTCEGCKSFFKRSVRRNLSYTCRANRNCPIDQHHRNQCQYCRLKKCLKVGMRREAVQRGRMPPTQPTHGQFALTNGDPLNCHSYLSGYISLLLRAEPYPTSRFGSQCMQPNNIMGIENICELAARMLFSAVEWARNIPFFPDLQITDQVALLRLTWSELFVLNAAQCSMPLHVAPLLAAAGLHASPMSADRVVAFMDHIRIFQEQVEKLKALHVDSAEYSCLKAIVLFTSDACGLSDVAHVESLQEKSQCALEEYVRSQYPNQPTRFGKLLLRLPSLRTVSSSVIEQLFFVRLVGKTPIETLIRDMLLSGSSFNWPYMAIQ
NCOA2 inhibitor – human SRC2 (NCOA2) inhibition. HEK293 GAL4-SRC2 luciferase reporter, luminescence. inhibition, % at 9 µM. hit rate 0.17% among 370,000. AID 651957;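 active = inhibition above the mean inhibition of all tested compounds plus 3 SD, set per campaign, cut at about 52% in these data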
LRH-1 inv ag – suppresses constitutive activity of human LRH-1. HEK293T StAR-luciferase reporter, LRH-1 transfected, 24 h. inhibition, % at 3.6 µM. hit rate 0.13% among 360,000. AID 602396;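 active = inhibition above the mean inhibition of all tested compounds plus 3 SD, cut at about 73% in these data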
Large screens that a line does not name were inactive.

CNC(=O)c1cc(S(=O)(=O)NCc2ccncc2)ccc1OC	none
O=C(CCCN1C(=O)/C(=C/c2ccccc2Cl)SC1=S)NNC(=O)c1ccncc1	NCOA2 inhibitor 58
COc1ccc(OC)c(C2(O)CSC(=Nc3cccnc3)N2Cc2ccco2)c1 (stereo unspecified)	none
CCOC(=O)N1CCN(C(=O)C[C@@H]2C(=O)N(Cc3ccc(OC)cc3)C3=CCN(C(=O)OC(C)(C)C)C[C@]32C(=O)OCC)CC1	none (no result: NCOA3 inh, NCOA1 inh, LRH-1 inv ag)
CCC[C@H]1[C@@H](OC(=O)NCc2ccc(OC)cc2)CC[C@@]23CCCN2C(=O)CCC[C@@H]13	none (no result: NCOA3 inh, NCOA1 inh, NCOA2 inhibitor, LRH-1 inv ag)
CC(C)CCNC(=O)C(C)N(Cc1ccc(F)cc1)C(=O)c1ccc(CN2CCOCC2)o1 (stereo unspecified)	none
Cc1cc(N2CCNC[C@H]2C)ccc1N1CCN(Cc2ccccc2)[C@H](C)C1	none (no result: NCOA3 inh, NCOA1 inh, LRH-1 inv ag)
C=CCNC(=S)N/N=C(\C)c1ccccn1	LRH-1 inv ag 101
NC(=O)c1cc2ccncc2c2ccccc12	NCOA3 inh 65, NCOA1 inh 82, NCOA2 inhibitor 56
CCn1c(SCC(=O)Nc2nc(-c3ccc(C)cc3)cs2)nnc1-c1ccccc1O	NR2F2 inh 48
COCCn1c(C)cc(C(=O)CSc2ccc(NC(C)=O)cc2)c1C	none
C[C@@H]1CN(C(=O)OC(C)(C)C)CCN1c1ccc(N2CCN(Cc3ccccc3)[C@@H](C)C2)c(C#N)c1	none (no result: NCOA3 inh, NCOA1 inh, LRH-1 inv ag)
CC(=NNC(=S)Nc1ccccc1)c1ccccn1	LRH-1 inv ag 81
CCC(=O)Nc1cc2nn(-c3ccc(C)cc3)nc2cc1C	NR2F2 inh 46
Cc1oc2c(c1C(=O)c1ccccc1)C(=O)C(=O)c1ccccc1-2	NCOA2 inhibitor 63
CC(=O)N1c2ccc(S(=O)(=O)N3CCC(C(=O)N4CCC(C)CC4)CC3)cc2CC1C (stereo unspecified)	none
C=CCn1c(C)cc(C2=NNC(=NC(C)(C)C)SC2)c1C	NR2F2 inh 58
CCOc1ccc(/C=C2/SC(=S)N(CCC(=O)Nc3ccc(C(=O)O)cc3)C2=O)cc1	none
O=c1c(Br)ccc(Br)cc1Br	NR2F2 inh 53, NCOA2 inhibitor 58
C#CC(=O)N(c1cccc(OC)c1)C(C(=O)NC1CCCC1)c1cccs1 (stereo unspecified)	LRH-1 inv ag 81
C=C1C(=O)OC2CC1C(O)CC(C)=CCCC(C)=CC(O)CC2C (stereo unspecified)	NR2F2 inh 47
O=C(CCC1CCCC1)Nc1ccc(C(=O)NCc2cccnc2)cc1	LRH-1 inv ag 74
COc1cccc(C(=O)Nc2nc(-c3ccc(S(=O)(=O)N4CCOCC4)cc3)cs2)c1	none
O=C(COc1ccc(Cl)cc1)Nc1ccc(C(=O)NCc2cccnc2)cc1	none (no result: NR2F2 inh, NCOA2 inhibitor)
COc1ccc2cc3cc(C(=O)NCCc4ccc(OC)c(OC)c4)oc3nc2c1	NR2F2 inh 54
NC(=O)C(C(=O)/C=C/c1ccc(Cl)cc1)=C1SCCS1	NCOA3 inh 66
CCN(CC)Cc1c(O)ccc2c([N+](=O)[O-])c(C)n(-c3ccc(OC)cc3)c12	NCOA1 inh 61
CC(C)NS(=O)(=O)c1ccc(OCC(=O)N2CCCC2)cc1	none
O=C(O)CCSc1ncnc2sc(-c3ccccc3)cc12	NCOA2 inhibitor 81
CC1(Cc2ccccc2OC(F)(F)F)C(=O)Nc2ccc(OC(F)(F)F)cc21 (stereo unspecified)	none
COc1ccc(CC(/C=C/c2ccc(F)cc2)c2ccccc2)cc1 (stereo unspecified)	none (no result: NCOA3 inh, NCOA1 inh, LRH-1 inv ag)
Cc1ccc(-c2nnn(CC(=O)N(Cc3cccs3)C(C(=O)NCC3CCCO3)c3ccco3)n2)o1 (stereo unspecified)	none
O=C(Nc1nc(-c2ccccc2)cs1)c1ccc(N2CCOCC2)c([N+](=O)[O-])c1	NCOA3 inh 76, NCOA1 inh 64 (no result: NR2F2 inh, NCOA2 inhibitor)
O=C(NCc1cccnc1)C1CCN(C(=O)c2ccc(Cl)cc2Cl)CC1	none
C/C(=C\CNc1ncnc2nc[nH]c12)CO	none
Cc1nnc(-c2ccccc2)c(=O)n1/N=C/c1c(O)ccc2ccccc12	NCOA3 inh 74
CC(C)(C)C(=O)/C(=C/c1ccncc1)n1cncn1	NCOA3 inh 63, NCOA2 inhibitor 72
CCCCCCCCN1C(=O)N2Cc3ccccc3C2CS1(=O)=O (stereo unspecified)	none (no result: NCOA3 inh, NCOA1 inh, LRH-1 inv ag)
O=c1ccc2ccccc2c2ccccc12	NCOA3 inh 75, NCOA1 inh 64, NCOA2 inhibitor 70, LRH-1 inv ag 93
CCC(CO)Oc1cc(NCc2ccc(Cl)cc2Cl)c2ncn(C(C)C)c2c1 (stereo unspecified)	none
Nc1ccc(-c2cnc(N)c(C(=O)c3cccnc3)n2)cn1	NCOA3 inh 70, NCOA1 inh 69 (no result: NR2F2 inh, NCOA2 inhibitor)
